These results are taken from PubChem BioAssay (EPA / NIEHS).

Active and inactive are the calls of the source. Rule for the calls: active = hit-call score of the fitted dose curve at least 0.9, where 1 is the maximum; inactive = score below 0.9.

The nature of the assay: APR_HepG2_NuclearSize_72hr: Apredica 72-hour HepG2 Assay for Nuclear Size (AID 2282925). Particulars: high-content imaging, actives raise or lower the signal. Here is the method:
APR_HepG2_72hr is a cell-based, multiplexed-readout assay that uses HepG2, a human liver cell line, with measurements taken at 72 hours after chemical dosing in a 384-well plate.APR_HepG2_NuclearSize_72hr is one of 10 assay component(s) measured or calculated from the APR_HepG2_72hr assay. It is designed to make measurements of cell phenotype, a form of morphology reporter, as detected with fluorescence intensity signals by HCS Fluorescent Imaging technology.Data from the assay component APR_HepG2_NuclearSize_72hr was analyzed into 1 assay endpoint. This assay endpoint, APR_HepG2_NuclearSize_72hr, was analyzed with bidirectional fitting relative to DMSO as the negative control and baseline of activity. Using a type of morphology reporter, measures of all nuclear dna for gain or loss-of-signal activity can be used to understand the signaling at the nuclear-level. Furthermore, this assay endpoint can be referred to as a primary readout, because this assay has produced multiple assay endpoints where this one serves a signaling function. To generalize the intended target to other relatable targets, this assay endpoint is annotated to the cell morphology intended target family, where the subfamily is organelle conformation.
Cells were treated with dimethyl sulfoxide (DMSO) as a solvent control at a final concentration of 0.5% v/v or with compounds in DMSO with a resulting final DMSO concentration of 0.5% v/v. Compound treatment was done at concentrations of 0.39, 0.78, 1.56, 3.12, 6.24, 12.5, 25, 50, 100, and 200 uM in duplicate on each plate. Cells were treated with compounds for 1, 24, or 72 hr. Carbonyl […] m-chloro-phenylhydrazone (CCCP) and taxol were used as positive controls for mitochondrial function and cytoskeletal stability, respectively; DMSO served as the negative control for this experiment. Cells were fixed by the direct addition of 50 uL formaldehyde in Hank's Balanced Salt Solution (HBSS) to a final concentration of 3.7%. After incubation in the fixation medium for 30 min at room temperature (293-298 K), cells were rinsed twice with HBSS and treated with cell permeabilization buffer (16 uL of 0.5% Triton X-100) for 10 min at room temperature (293-298 K) before labeling. For mitochondrial membrane potential and mitochondrial measurements, pre-fixed cells were incubated with 50 uL of MitoTracker Red CMXRos (Invitrogen) at a concentration of 250 nM for 30 min before fixation. In the remaining cases, post-fixed cells were labeled by incubation with a multiplexed mixture of primary antibodies in HBSS for 60 min at room temperature (293-298 K) to detect immunoreactivity of c-Jun (1:500), phospho-histone H3 (1:100), phospho-histone H2A.x (1:200), p53 (1:400), alpha-tubulin (1:200) and Hoechst 33342 (2 ug/mL). Cells were labeled for multiplexed imaging on two separate plates: a) Hoechst 33342, MitoTracker Red, phospho-histone H3, and alpha-tubulin, and b) Hoechst 33342, phospho-histone H2A.x, and c-Jun. A final rinse with HBSS (50 uL) was performed before analysis. The primary and secondary antibodies for the proteins were phospho-histone H3 (rabbit anti-phospho-histone H3 and FITC-donkey anti-rabbit IgG), phospho-histone H2A.x (mouse anti-phospho-histone H2A.x and FITC-donkey anti-mouse IgG), c-Jun (rabbit anti-phospho-c-Jun and Cy3-donkey anti-rabbit IgG), p53 (sheep anti-p53 and Cy5-donkey anti-sheep IgG), alpha-tubulin (mouse anti-alpha-tubulin and Cy5-donkey anti-mouse IgG). These antibodies are available as the CellCiphr HepG2 assay kit (Millipore).Digital images of each well were captured using a Cellomics ArrayScan VTI (Thermo Scientific Cellomics) (0.8 NA objective, 0.63x optical coupler, and XF-93 filter set) at 20x magnification. The images were acquired using the autofocus feature of the ArrayScan instrument, which entails the following steps. First, the camera focuses on channel 1 (Hoechst 33342), where nuclei are identified. Second, a Z offset of 1 um is used for capturing mitochondria (MitoTracker Red). […]
For the molecule `Cc1ccc(-c2c(Cl)nc(C#N)n2S(=O)(=O)N(C)C)cc1`, the molecule was classed as inactive. With `COP(=S)(OC)Oc1nc(Cl)c(Cl)cc1Cl` the entry was “inactive”; with `CCCCOC(=O)c1ccccc1C(=O)OCCCC`, “inactive”; with `COC(=O)C=C(C)OP(=O)(OC)OC`, “inactive”.

Turning to `COc1nc(C)nc(NC(=O)NS(=O)(=O)c2ccccc2Cl)n1`, the outcome was inactive. With `N#Cc1cc(Br)c(O)c(Br)c1` the entry was “inactive”.

On to `C=CCC1=C(C)[C@@H](OC(=O)[C@@H]2[C@@H](C=C(C)C)C2(C)C)CC1=O`, for which the result was inactive. Take `OC(c1ccc(Cl)cc1)(c1cncnc1)c1ccccc1Cl` (stereo not given): the result was inactive. Turning to `CCNc1nc(Cl)nc(NCC)n1`, the molecule was called inactive. Regarding `O=C(O)c1nc(Cl)ccc1Cl`, the outcome was inactive.

For the molecule `COP(N)(=O)SC` (stereo not given), the call was inactive. Regarding `CON(C)C(=O)Nc1ccc(Cl)c(Cl)c1`, the call was inactive.

For the molecule `N#Cc1nn(-c2c(Cl)cc(C(F)(F)F)cc2Cl)c(N)c1S(=O)C(F)(F)F` (stereo not given), the molecule was classed as inactive. With `CC1=C(C(=O)Nc2ccccc2)SCCO1` the entry was “inactive”. With `C#CCOS(=O)OC1CCCCC1Oc1ccc(C(C)(C)C)cc1` (stereo not given) the entry was “inactive”; with `CS/C(C)=N/OC(=O)N(C)SN(C)C(=O)O/N=C(\C)SC`, “inactive”; with `CCOP(=S)(OCC)SCn1c(=O)oc2cc(Cl)ccc21`, “inactive”.

As for `CO/C=C(/C(=O)OC)c1ccccc1Oc1cc(Oc2ccccc2C#N)ncn1`, the call was inactive. The result for `CC(Oc1ccc(Cl)cc1Cl)C(=O)O` (stereo not given) reads “inactive”; that for `CNC(=O)ON=CC(C)(C)SC`, “inactive”. Turning to `O=C(Nc1ccccc1)Nc1ccnc(Cl)c1`, the call was inactive. In the case of `COc1nc(C)nc(NC(=O)NS(=O)(=O)c2ccccc2CCC(F)(F)F)n1`, the outcome was inactive. The result for `Cc1c(F)c(F)c(COC(=O)C2C(/C=C(\Cl)C(F)(F)F)C2(C)C)c(F)c1F` (stereo not given) reads “inactive”; that for `C=CC1(C)OC(=O)N(c2cc(Cl)cc(Cl)c2)C1=O` (stereo not given), “inactive”. On to `CC1COC(Cn2cncn2)(c2ccc(Oc3ccc(Cl)cc3)cc2Cl)O1` (stereo not given), for which the result was inactive.

For the molecule `Cc1cc(Cl)ccc1OCC(=O)O`, the result was inactive. With `CCCN(CCC)c1c([N+](=O)[O-])cc(S(N)(=O)=O)cc1[N+](=O)[O-]` the entry was “inactive”; with `CCCCC(CC)COC(=O)c1ccccc1C(=O)OCC(CC)CCCC` (stereo not given), “inactive”; with `CN(C)C(=S)SSC(=S)N(C)C`, “inactive”. `Oc1ccccc1-c1ccccc1`: the call was inactive. With `CCCC1COC(Cn2cncn2)(c2ccc(Cl)cc2Cl)O1` (stereo not given) the entry was “inactive”; with `COc1cnc(OC)n2nc(NS(=O)(=O)c3c(OCC(F)F)cccc3C(F)(F)F)nc12`, “inactive”. Take `N#CC(CCc1ccc(Cl)cc1)(Cn1cncn1)c1ccccc1` (stereo not given): the outcome was inactive. `Fc1ccc(Oc2ccnc3cc(Cl)cc(Cl)c23)cc1`: the call was inactive. The result for `CCOC(=O)CC(SP(=S)(OC)OC)C(=O)OCC` (stereo not given) reads “inactive”; that for `CCCCNC(=O)n1c(NC(=O)OC)nc2ccccc21`, “inactive”; that for `O=C(O)COc1nc(Cl)c(Cl)cc1Cl`, “inactive”. `CCc1nn(C)c(C(=O)NCc2ccc(C(C)(C)C)cc2)c1Cl`: the outcome was inactive. With `COC(=O)c1ccccc1C(=O)OC` the entry was “inactive”; with `CCOC(=O)C(Cl)Cc1cc(-n2nc(C)n(C(F)F)c2=O)c(F)cc1Cl` (stereo not given), “inactive”.
